Experimental data from PubChem BioAssay.
Results filed as inconclusive are left out. Calls of active or inactive are those of the source.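 How the source made its calls, unless noted: active means growth inhibition above 25% in both replicates, a cutoff set 3 SD above the mean; inconclusive means above 25% in only one replicate; inactive means the rest.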

What was measured:
[1] = Her2 expression decrease, cell viability multiplex – SKBR3 breast tumor cells, AlphaScreen, ATP viability, primary screen (AID 461;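 active means Her2 level under about 52% in both replicate screens, with viability over 70% of control, limit read from the data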;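 on Her2 level: lower value means less Her2 protein in the cells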;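 on viability: percent of carrier control wells set as 100% viability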); details: SKBR3 Her2 protein level, 18-24 h, measured here: SKBR3 viability, ATP luminescence, at 10 µM
[2] = molecular target: Receptor tyrosine-protein kinase erbB-2 (Homo sapiens) (UniProt P04626); test: as above; details: 18-24 h, at 10 µM, stronger effect = lower value
Chain of Receptor tyrosine-protein kinase erbB-2 (Homo sapiens) (P04626 whole entry, looked up): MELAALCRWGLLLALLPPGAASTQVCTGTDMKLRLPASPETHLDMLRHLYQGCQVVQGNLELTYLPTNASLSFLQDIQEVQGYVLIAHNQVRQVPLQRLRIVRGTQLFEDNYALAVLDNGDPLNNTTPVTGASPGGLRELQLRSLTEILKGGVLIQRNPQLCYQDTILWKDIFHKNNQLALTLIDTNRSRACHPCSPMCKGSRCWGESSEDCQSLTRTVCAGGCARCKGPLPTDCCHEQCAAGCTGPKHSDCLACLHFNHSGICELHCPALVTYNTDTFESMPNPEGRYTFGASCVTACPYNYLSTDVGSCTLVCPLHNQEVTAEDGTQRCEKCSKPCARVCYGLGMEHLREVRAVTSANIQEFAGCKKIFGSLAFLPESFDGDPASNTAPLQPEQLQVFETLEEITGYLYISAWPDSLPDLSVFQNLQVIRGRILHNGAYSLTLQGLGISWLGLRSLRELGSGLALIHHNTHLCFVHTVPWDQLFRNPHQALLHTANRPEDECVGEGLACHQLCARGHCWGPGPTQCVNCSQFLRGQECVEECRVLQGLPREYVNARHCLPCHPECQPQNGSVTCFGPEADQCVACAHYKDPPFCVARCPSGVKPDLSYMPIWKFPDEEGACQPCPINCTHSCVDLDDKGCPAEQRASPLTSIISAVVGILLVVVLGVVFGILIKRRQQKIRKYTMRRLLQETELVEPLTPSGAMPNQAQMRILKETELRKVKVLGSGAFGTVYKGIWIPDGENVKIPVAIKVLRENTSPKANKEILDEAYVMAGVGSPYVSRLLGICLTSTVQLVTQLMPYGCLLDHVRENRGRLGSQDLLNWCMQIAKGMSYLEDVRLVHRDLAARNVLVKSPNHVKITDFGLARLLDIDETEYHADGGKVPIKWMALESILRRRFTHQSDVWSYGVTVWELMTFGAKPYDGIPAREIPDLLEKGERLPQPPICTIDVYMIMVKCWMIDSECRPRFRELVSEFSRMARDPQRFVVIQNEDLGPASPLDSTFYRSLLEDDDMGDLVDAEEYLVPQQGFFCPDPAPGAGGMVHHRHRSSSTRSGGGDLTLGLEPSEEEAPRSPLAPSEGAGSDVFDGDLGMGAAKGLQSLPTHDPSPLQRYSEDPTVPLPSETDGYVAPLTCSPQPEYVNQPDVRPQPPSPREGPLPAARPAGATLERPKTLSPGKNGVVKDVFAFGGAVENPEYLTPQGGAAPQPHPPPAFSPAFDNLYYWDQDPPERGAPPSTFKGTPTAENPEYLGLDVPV

[3] = reduced viability of SK-BR-3 breast cancer cells – cell-based, 24 h, human, pilot screen (AID 572;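 active means viability at or below 10% of carrier control in both of two separate runs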;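 further: compound exposure lasted between 18 and 24 h rather than exactly 24 h; 100% = carrier-treated control wells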); details: SK-BR-3 viability, CellTiter-Glo luminescence, at 10 µM, stronger effect = lower value
[4] = HUVEC growth inhibition – cell-based, human, primary screen (AID 575;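 active means viability at or below 30% in both replicate assays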;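 further: 100% = median of untreated cell wells with 0.1% DMSO on each plate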); details: HUVEC proliferation, CellTiter-Glo luminescence, 72 h; at 10 µM; stronger effect = lower value
[5] = H69AR cell proliferation blockers – human, duplicate replicates, primary screen (AID 580;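 active means viability at or under a set limit in both replicates, limit being median viability minus 3 SD, cut at about 48% in these data, passing the limit was not always enough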;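 further: 100% = mean luminescence of untreated wells and 0% = no signal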); details: H69AR lung tumor cells viability, ATP luminescence, 72 h; at 10 µM; stronger effect = lower value
[6] = MRP1 drug-resistance reversers in H69AR cells – cell-based, doxorubicin co-treatment, pilot screen (AID 601;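 active means viability loss from added drug above about 55%, and viability with drug at most 40%, in both replicates, limit read from the data, passing the limit was not always enough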); details: CellTiter-Glo, 72 h, at 10 µM; for differential viability (reversal): stronger effect = higher value
[7] = yeast transport mutant growth inhibition pilot in 384-well plates, post-Golgi transport modulator project (AID 636; in the data active means inhibition above about 31%); details: absorbance 615 nm, about 18 h, stronger effect = higher value
[8] = growth suppression of yeast trafficking mutant, preliminary HTS, modulators of trafficking downstream of Golgi apparatus project, 1536-format plate, OD 615 nm (AID 637; in the data active means inhibition above about 30%); details: yeast transport mutant growth, absorbance 615 nm, 18 h; stronger effect = higher value
[9] = S. cerevisiae growth inhibition in permissive medium (OD615), pilot counter-assay for S. cerevisiae lifespan shortening project, permissive growth control (AID 705); details: OD615, 24 h, at 10 µM, stronger effect = higher value
[10] = S. cerevisiae growth inhibition in restrictive medium, OD615, pilot screen, restrictive growth control, yeast lifespan reduction project (AID 706;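 active means growth inhibition above a set limit, 3 SD over mean compound inhibition, in both replicates, cut at about 43% in these data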;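 further: modified DeaD lifespan yeast strain shifted to restrictive glucose medium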); details: OD615, 48 h, at 10 µM, stronger effect = higher value
[11] = doxorubicin toxicity protection in MRP-1 cells – H69AR cells, CellTiter-Glo, duplicate, MRP-1 activator project, pilot screen (AID 807;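 active means viability increase at or above a cutoff of the median across tested compounds plus 3 SD, cut at about 8.5% in these data, passing the limit was not always enough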;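 further: compound pretreatment 18-22 h then 72 h combined with doxorubicin; 0% = doxorubicin alone and 100% = vehicle without doxorubicin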); details: H69AR viability with doxorubicin, CellTiter-Glo luminescence; at 10 µM; stronger effect = higher value
[12] = viability of HCT116 without oncogenic beta-catenin – human colon tumor cells, pilot screen (AID 823;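 active means cell viability at or below a set limit in both duplicate runs, the limit being the all-compound median minus 4 SD, cut at about 23% in these data, passing the limit was not always enough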;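 further: 0% = wells killed by 20 µM Hyamine and 100% = untreated DMSO cell wells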); details: HCT116 beta-catenin knockout viability, CellTiter-Glo, 60 h; at 10 µM; stronger effect = lower value
[13] = viability of PTEN-null HCT116 cells – cell-based, HCT116 clonal line, CellTiter-Glo, pilot screen (AID 824;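 active means viability at or below 27.92% in each of two runs, the all-compound median minus 4 SD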;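 further: 0% = 20 µM Hyamine control and 100% = vehicle cell control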); details: HCT116 PTEN-deleted viability, 60 h, at 10 µM, stronger effect = lower value
[14] = RAM pathway blockade in budding yeast – dse1pr::URA3 reporter, 5-FOA selection, pilot screen (AID 869;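 active means inhibition over a set limit, the all-compound mean plus 3 SD, in both replicate runs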;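 further: 0% = DMSO wells with no growth and 100% = 10 µM 1-NA-PP1 with full growth; RAM network block rescues cells from 5-FOA so hits raise OD615 growth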); details: S. cerevisiae dse1pr::URA3 5-FOA growth, OD615, 2 d; at 10 µM; stronger effect = higher value; strain carries analog-sensitive mutant Cbk1 kinase
[15] = RAM signaling pathway blockade in yeast – S. cerevisiae, Pdr1DBD-CYC8 efflux-inhibited sensitized strain, primary screen (AID 1298;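 active means RAM network inhibition above 8.4% in each of two replicates, 3 SD over the compound average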;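 further: 0% = DMSO untreated cells without growth and 100% = 10 µM 1-NA-PP1 full growth; higher means more yeast growth rescued from 5-FOA killing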); details: S. cerevisiae cbk1-as DSE1-URA3 strain, 5-FOA growth OD615, 2 d; at 50 µM; stronger effect = higher value
[16] = H69AR cells + 2 uM doxorubicin, measured here: viability with 2 uM doxorubicin, stronger effect = lower value
[17] = H69AR cells, compound alone cytotoxicity

SMILES	viability [1]	Her2 level [2]	viability [3]	viability [4]	viability [5]	differential viability (reversal) ([6]; H69AR cells + 2 uM doxorubicin)	viability [6, 16]	viability [6, 17]	inhibition [7]	inhibition [8]	growth inhibition [9]	growth inhibition [10]	viability increase [11]	viability [12]	viability [13]	inhibition [14]	RAM network inhibition [15]
COCCNC(=O)CN1CCN(Cc2cccc(Cl)c2)C1=O	102%	112% (inactive)	102% (inactive)	99.3% (inactive)	103% (inactive)	17.5% (inactive)	85.4%	103%	-5.47% (inactive)	-3.93% (inactive)	6.16% (inactive)	1.19% (inactive)	-0.8% (inactive)	102% (inactive)	95.5% (inactive)	0.485% (inactive)	-0.14% (inactive)
c1ccc(C(Cc2nc(-c3ccccn3)no2)c2ccccc2)cc1	96%	94% (inactive)	96% (inactive)	92.8% (inactive)	95.2% (inactive)	-11.8% (inactive)	107%	95.2%	-4.03% (inactive)	1.8% (inactive)	-9.91% (inactive)	12.9% (inactive)	-2.01% (inactive)	89.7% (inactive)	82.5% (inactive)	1.98% (inactive)	6.08% (inactive)
CC1(C)Cc2ccccc2C(N)=C1C#N	93.5%	111% (inactive)	93.5% (inactive)	87.5% (inactive)	93.7% (inactive)	9.91% (inactive)	83.8%	93.7%	4.81% (inactive)	-3.11% (inactive)	4.29% (inactive)	-0.06% (inactive)	-0.77% (inactive)	89.9% (inactive)	91.8% (inactive)	0.81% (inactive)	0.69% (inactive)
CC(CCC(=O)Nc1nncs1)C(=O)O (stereo not given)	124%	110% (inactive)	124% (inactive)	101% (inactive)	85.9% (inactive)	-0.74% (inactive)	86.6%	85.9%	-3.2% (inactive)	8.33% (inactive)	-8.12% (inactive)	-5.29% (inactive)	0.04% (inactive)	108% (inactive)	95.9% (inactive)	0.135% (inactive)	-0.05% (inactive)
Cc1ccc(-c2noc(COc3ccccc3C)n2)cc1	72.5%	92% (inactive)	72.5% (inactive)	102% (inactive)	96.9% (inactive)	10.6% (inactive)	86.3%	96.9%	-1.2% (inactive)	1.61% (inactive)	-13.7% (inactive)	-16.5% (inactive)	3.84% (inactive)	93% (inactive)	103% (inactive)	0.065% (inactive)	0% (inactive)
COCCN(CCOC)Cc1c(C)[nH]c2ccccc2c1=O	96.5%	98% (inactive)	96.5% (inactive)	105% (inactive)	89.4% (inactive)	-4.47% (inactive)	93.8%	89.4%	1.28% (inactive)	-7.5% (inactive)	-0.675% (inactive)	-3.83% (inactive)	-2.47% (inactive)	92.1% (inactive)	91.3% (inactive)	1.22% (inactive)	3.31% (inactive)
O=C(C1CCN(c2nnc(-n3cccc3)s2)CC1)N1CCOCC1	84%	80% (inactive)	84% (inactive)	86.2% (inactive)	87.5% (inactive)	0.17% (inactive)	87.3%	87.5%	-5.2% (inactive)	-1.67% (inactive)	-0.63% (inactive)	-1.73% (inactive)	0.27% (inactive)	101% (inactive)	96.7% (inactive)	1.83% (inactive)	6.37% (inactive)
COc1cc(C2c3c(oc4ccccc4c3=O)C(=O)N2c2ccc(C)cn2)ccc1O (stereo not given)	66%	114% (inactive)	66% (inactive)	94.6% (inactive)	101% (inactive)	1.23% (inactive)	100%	101%	-0.9% (inactive)	-4% (inactive)	-6.67% (inactive)	-1.33% (inactive)	-2.69% (inactive)	91.9% (inactive)	88.4% (inactive)	0.865% (inactive)	4.26% (inactive)
CC(CCc1ccco1)NC(=O)Cn1ncc2c1-c1ccccc1OC2 (stereo not given)	93%	90% (inactive)	93% (inactive)	90.8% (inactive)	92.9% (inactive)	11.9% (inactive)	81%	92.9%	-2.4% (inactive)	-0.66% (inactive)	-5.12% (inactive)	-19% (inactive)	-4.45% (inactive)	101% (inactive)	91.3% (inactive)	1.11% (inactive)	7.86% (inactive)
COc1ccccc1CNC(=O)C1CCC(CNc2c(N3CCOCC3)c(=O)c2=O)CC1 (stereo not given)	90.5%	126% (inactive)	90.5% (inactive)	86.7% (inactive)	105% (inactive)	12% (inactive)	92.8%	105%	1.03% (inactive)	3% (inactive)	-3.5% (inactive)	8.34% (inactive)	0.11% (inactive)	101% (inactive)	104% (inactive)	1.35% (inactive)	3.53% (inactive)
CCOCCCNC(=O)c1ccc2c(c1)N(Cc1ccccc1)C(=O)CS2=O (stereo not given)	104%	103% (inactive)	104% (inactive)	103% (inactive)	106% (inactive)	10.2% (inactive)	96.1%	106%	0.13% (inactive)	-10.7% (inactive)	-5.99% (inactive)	6.05% (inactive)	-0.16% (inactive)	102% (inactive)	93.1% (inactive)	1.42% (inactive)	-0.72% (inactive)
CCOC(=O)Nc1ccc2c(c1)N(C(=O)OCCN(C)C)c1ccccc1CC2	94.5%	100% (inactive)	94.5% (inactive)	77.5% (inactive)	90.2% (inactive)	12.4% (inactive)	77.7%	90.2%	-7.07% (inactive)	-9.02% (inactive)	-10.3% (inactive)	-0.265% (inactive)	-4.23% (inactive)	73.5% (inactive)	78.8% (inactive)	1.89% (inactive)	2.2% (inactive)
Cc1cc(NC(=O)CS(=O)(=O)c2cn(Cc3cccc(F)c3)c3ccccc23)no1	124%	75.5% (inactive)	124% (inactive)	69.7% (inactive)	92.7% (inactive)	3.98% (inactive)	88.7%	92.7%	-6.62% (inactive)	-4.67% (inactive)	-5.79% (inactive)	-24.3% (inactive)	-1.03% (inactive)	65.8% (inactive)	72.2% (inactive)	1.3% (inactive)	5.39% (inactive)
CCOc1ccc(NC(=O)CN2C(=O)C3CCCN3C2=O)cc1 (stereo not given)	85%	106% (inactive)	85% (inactive)	94.6% (inactive)	101% (inactive)	3.86% (inactive)	97.5%	101%	-2.53% (inactive)	3.67% (inactive)	-4.76% (inactive)	-13.8% (inactive)	-0.9% (inactive)	102% (inactive)	97.1% (inactive)	-0.315% (inactive)	2.93% (inactive)
O=C(Nc1ccc2c(c1)OCCO2)c1cnc2n(c1=O)CCS2	85.5%	80.5% (inactive)	85.5% (inactive)	105% (inactive)	79.4% (inactive)	0.765% (inactive)	78.7%	79.4%	0.93% (inactive)	-2.95% (inactive)	-17.9% (inactive)	2.96% (inactive)	3.01% (inactive)	106% (inactive)	104% (inactive)	1.6% (inactive)	4.19% (inactive)
COc1ccc(CNC(=O)c2cnc3n(c2=O)CCS3)cc1	81.5%	87.5% (inactive)	81.5% (inactive)	90.6% (inactive)	94.9% (inactive)	-3.02% (inactive)	97.9%	94.9%	-3.87% (inactive)	-2.17% (inactive)	5.72% (inactive)	4.27% (inactive)	-1.21% (inactive)	95.8% (inactive)	98.3% (inactive)	3.5% (inactive)	2.5% (inactive)
CC(=O)Nc1ccc(N=Cc2ccc[nH]2)cc1	97.5%	87.5% (inactive)	97.5% (inactive)	95.3% (inactive)	88.5% (inactive)	-1.47% (inactive)	90%	88.5%	1.28% (inactive)	-5.5% (inactive)	-11.4% (inactive)	-5.65% (inactive)	-1.9% (inactive)	90.7% (inactive)	92.8% (inactive)	0.435% (inactive)	3.68% (inactive)
CCCCn1c2c(c3ccccc31)CCc1nonc1-2	107%	108% (inactive)	107% (inactive)	89.6% (inactive)	103% (inactive)	-2.16% (inactive)	105%	103%	-0.77% (inactive)	-3.67% (inactive)	-8.86% (inactive)	-29.4% (inactive)	1.75% (inactive)	80.4% (inactive)	78.4% (inactive)	2.28% (inactive)	2.83% (inactive)
CC1CCN(C(=O)CSCC(=O)Nc2nc(-c3cccs3)cs2)CC1	86%	80.5% (inactive)	86% (inactive)	67% (inactive)	91.1% (inactive)	4.54% (inactive)	86.6%	91.1%	-1.33% (inactive)	-1.15% (inactive)	1.36% (inactive)	-5.56% (inactive)	-4.14% (inactive)	100% (inactive)	92.1% (inactive)	0.24% (inactive)	-0.16% (inactive)
Cn1c(=O)[nH]c(=O)c2c1nc(N1CCCCC1)n2CCSc1ncccn1	101%	89.5% (inactive)	101% (inactive)	102% (inactive)	88.8% (inactive)	-3.65% (inactive)	92.5%	88.8%	-3.2% (inactive)	0.83% (inactive)	1.54% (inactive)	-4.51% (inactive)	1.1% (inactive)	101% (inactive)	103% (inactive)	2.44% (inactive)	-0.42% (inactive)
